Test results: the supplement of paper PMC12669032;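 active = AUC reduced over 20% with Padj below 0.05 in at least 2 of 3 replicates; inactive = otherwise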

tested on: Roseburia intestinalis; test: growth AUC relative to DMSO control (median of replicates) (fraction); higher = more growth (less inhibition), active = hit call of the paper; details: 20 µM; 24 h
In short: (§1)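 Three biological replicates, each grown on a separate day, were combined as a median for every value. In each, a gut bacterial monoculture in mGAM started at OD600 0.05 and grew anaerobically at 37 °C with 20 µM compound (1% DMSO), with OD600 read hourly over 24 h. Area under the growth curve was normalised against the plate median of solvent-only wells, or against row and column medians on the industrial chemical plate, after the minimum OD was set to 0.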

Structure (SMILES) | growth AUC
CCCSP(=O)(OCC)Oc1ccc(Br)cc1Cl (configuration not stated) | 1.01 (inactive)
C[C@@H](Oc1ccc(Oc2nc3ccc(Cl)cc3o2)cc1)C(=O)O | 1.04 (inactive)
CCOP(=O)(NC(C)C)Oc1ccc(SC)c(C)c1 (configuration not stated) | 1.02 (inactive)
[Cl][Sn]([c]1ccccc1)([c]1ccccc1)[c]1ccccc1 | 0.0424 (active)
CCCCCCCCSC(=O)Oc1cc(Cl)nnc1-c1ccccc1 | 1.06 (inactive)
COP(=O)(OC)OC=C(Cl)Cl | 0.985 (inactive)
COCc1cnc(C2=NC(C)(C(C)C)C(=O)N2)c(C(=O)O)c1 (configuration not stated) | 0.978 (inactive)
O=C1C=C(N(Cc2ccc(Cl)nc2)CC(F)F)CO1 | 1.02 (inactive)
O=C(O)c1nc(Cl)ccc1Cl | 1.07 (inactive)
CC(C)C(C(=O)OC(C#N)c1cccc(Oc2ccccc2)c1)c1ccc(Cl)cc1 (configuration not stated) | 0.929 (inactive)
CCOP(=S)(OCC)SCSCC | 0.962 (inactive)
N#Cc1c[nH]cc1-c1cccc(Cl)c1Cl | 1.14 (inactive)
O=c1oc2ccccc2c(O)c1C1CC(c2ccc(OCc3ccc(C(F)(F)F)cc3)cc2)Cc2ccccc21 (mixture of isomers) | 0.411 (active)
CC1(C)CCC(Cc2ccc(Cl)cc2)C1(O)Cn1cncn1 (configuration not stated) | 0.943 (inactive)
Oc1cccc2cccnc12 | 1 (inactive)
NCP(=O)(O)O | 1.04 (inactive)
CO/N=C(/C(=O)OC)c1ccccc1CO/N=C(\C)c1cccc(C(F)(F)F)c1 | 1.06 (inactive)
Clc1ccc(Cl)c(Cl)c1 | 0.989 (inactive)
O=C1C=CC(=O)C=C1 | 1.08 (inactive)
CO/N=C(/C1=NOCCO1)c1ccccc1Oc1ncnc(Oc2ccccc2Cl)c1F | 0.997 (inactive)
CCC1(C(=O)NC(C)c2ccc(Cl)cc2)C(C)C1(Cl)Cl (configuration not stated) | 0.888 (inactive)
CCOP(=S)(OCC)OP(=S)(OCC)OCC | 0.984 (inactive)
CC(C)C1(C)N=C(c2ncccc2C(=O)O)NC1=O (configuration not stated) | 0.97 (inactive)

tested on: Streptococcus salivarius; test: as above; details: 20 µM; 24 h
In short: as §1

Structure (SMILES) | growth AUC
CC1(C)C(/C=C(\Cl)C(F)(F)F)C1C(=O)OC(C#N)c1cccc(Oc2ccccc2)c1 (configuration not stated) | 0.981 (inactive)
COCCN(C(=O)CCl)c1c(C)cccc1C | 0.957 (inactive)
O=c1c2cc(F)ccc2nc(-n2cncn2)n1-c1ccc(Cl)cc1Cl | 1.02 (inactive)
Nc1cc(Cl)ccc1Cl | 1 (inactive)
CC(C)=CC1C(C(=O)OCc2cccc(Oc3ccccc3)c2)C1(C)C (mixture of isomers) | 0.951 (inactive)
CC(C)(C)c1ccc(CSc2cnn(C(C)(C)C)c(=O)c2Cl)cc1 | 0.986 (inactive)
COS(=O)(=O)[O-].Cn1c(-c2ccccc2)cc(-c2ccccc2)[n+]1C | 0.97 (inactive)
C=CCN=C=S | 0.994 (inactive)
Cc1ccc(NC(=O)N(C)C)cc1Cl | 1.02 (inactive)
CCNc1nc(NCC)nc(SC)n1 | 0.978 (inactive)
C=CCC1=C(C)C(OC(=O)[C@@H]2[C@@H](C=C(C)C)C2(C)C)CC1=O (some centres not stated) | 1.01 (inactive)
COP(=S)(OC)Oc1c(Cl)cc(C)cc1Cl | 0.972 (inactive)
CCc1cc(C)cc(CC)c1-c1c(OC(=O)C(C)(C)C)n2n(c1=O)CCOCC2 | 1.02 (inactive)
CC/C(=N\OC/C=C/Cl)C1=C(O)CC(C2CCOCC2)CC1=O (configuration not stated) | 0.994 (inactive)
N#CC(CCc1ccc(Cl)cc1)(Cn1cncn1)c1ccccc1 (configuration not stated) | 0.934 (inactive)
O=S(=O)(c1ccc(O)cc1)c1ccc(O)cc1 | 1.04 (inactive)
CCCSP(=O)(OCC)Oc1ccc(Br)cc1Cl (configuration not stated) | 1.01 (inactive)
C[C@@H](Oc1ccc(Oc2nc3ccc(Cl)cc3o2)cc1)C(=O)O | 0.925 (inactive)
CCOP(=O)(NC(C)C)Oc1ccc(SC)c(C)c1 (configuration not stated) | 0.951 (inactive)
[Cl][Sn]([c]1ccccc1)([c]1ccccc1)[c]1ccccc1 | 0.859 (inactive)

Structure (SMILES) | growth AUC
CCCCCCCCSC(=O)Oc1cc(Cl)nnc1-c1ccccc1 | 0.963 (inactive)
COP(=O)(OC)OC=C(Cl)Cl | 1.03 (inactive)
COCc1cnc(C2=NC(C)(C(C)C)C(=O)N2)c(C(=O)O)c1 (configuration not stated) | 0.977 (inactive)
O=C1C=C(N(Cc2ccc(Cl)nc2)CC(F)F)CO1 | 0.979 (inactive)
O=C(O)c1nc(Cl)ccc1Cl | 1.02 (inactive)
CC(C)C(C(=O)OC(C#N)c1cccc(Oc2ccccc2)c1)c1ccc(Cl)cc1 (configuration not stated) | 0.988 (inactive)
CCOP(=S)(OCC)SCSCC | 1.02 (inactive)
N#Cc1c[nH]cc1-c1cccc(Cl)c1Cl | 0.929 (inactive)
O=c1oc2ccccc2c(O)c1C1CC(c2ccc(OCc3ccc(C(F)(F)F)cc3)cc2)Cc2ccccc21 (mixture of isomers) | 0.212 (active)
CC1(C)CCC(Cc2ccc(Cl)cc2)C1(O)Cn1cncn1 (configuration not stated) | 1 (inactive)
Oc1cccc2cccnc12 | 0.995 (inactive)
NCP(=O)(O)O | 1.02 (inactive)
CO/N=C(/C(=O)OC)c1ccccc1CO/N=C(\C)c1cccc(C(F)(F)F)c1 | 0.998 (inactive)
Clc1ccc(Cl)c(Cl)c1 | 1.01 (inactive)
O=C1C=CC(=O)C=C1 | 0.979 (inactive)
CO/N=C(/C1=NOCCO1)c1ccccc1Oc1ncnc(Oc2ccccc2Cl)c1F | 1.04 (inactive)
CCC1(C(=O)NC(C)c2ccc(Cl)cc2)C(C)C1(Cl)Cl (configuration not stated) | 0.97 (inactive)
CCOP(=S)(OCC)OP(=S)(OCC)OCC | 0.976 (inactive)
CC(C)C1(C)N=C(c2ncccc2C(=O)O)NC1=O (configuration not stated) | 0.931 (inactive)
